# Shown is part of a subset that was picked to be rich in the strongest signals.
# B1: F17-L (Escherichia coli) (protein)
# chain: GPDDYVPSQIAVNTSTLPGVVIGPADAHTYPRVIGELAGTSNQYVFNGGAIALMRGKFTPALPKIGSITYTFHQGNSRDSSDFDIYDIGVSGLGIIIGMAGYWPATPLVPINSSGIYIDPVGANTNPNTYNGATASFGARLFVAFVATGRLPNGYITIPTRQLGTILLEAKRTSLNNKGLTAPVMLNGGRIQVQSQTHHHHHH
# Experiments:
# Test in all cases: glycan array binding signal (z-score within array); higher = stronger binding
# Details in all cases: glycan notation: IUPAC condensed, linker removed
# [1] = biological target: Fuc(a1-2)Gal(b1-3)GalNAc(b1-3)Gal
# How it was run: (§1)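 The binding signal is a Z-score computed within each array. Data were drawn from 3228 arrays in the Consortium for Functional Glycomics database, restricted to those with a known protein sequence. Scores were averaged over arrays of the same protein sequence at different concentrations or buffers, and over linkers, and negative values can be taken as non-binding.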
# [2] = biological target: Fuc(a1-2)Gal(b1-3)GlcNAc(b1-3)Gal(b1-4)Glc
# How it was run: as §1
# [3] = biological target: Fuc(a1-2)Gal(b1-4)[Fuc(a1-3)]GlcNAc(b1-3)[Neu5Ac(a2-6)Gal(b1-4)GlcNAc(b1-6)]Gal(b1-4)Glc
# How it was run: as §1
# [4] = biological target: Fuc(a1-2)[Gal(a1-3)]Gal(b1-4)GlcNAc(b1-2)Man
# How it was run: as §1
# [5] = biological target: Fuc(a1-2)[GalNAc(a1-3)]Gal(b1-3)GalNAc(b1-3)Gal(a1-4)Gal(b1-4)Glc
# How it was run: as §1
# [6] = biological target: Fuc(a1-2)[GalNAc(a1-3)]Gal(b1-3)GlcNAc(b1-2)Man(a1-3)[Fuc(a1-2)[GalNAc(a1-3)]Gal(b1-3)GlcNAc(b1-2)Man(a1-6)]Man(b1-4)GlcNAc(b1-4)GlcNAc
# How it was run: as §1
# [7] = biological target: Fuc(a1-3)[Gal(b1-4)]GlcNAc(b1-2)Man(a1-3)[Fuc(a1-3)[Gal(b1-4)]GlcNAc(b1-2)Man(a1-6)]Man(b1-4)GlcNAc(b1-4)GlcNAc
# How it was run: as §1
# [8] = biological target: Gal(a1-3)Gal(b1-3)GlcNAc(b1-3)GalNAc
# How it was run: as §1
# [9] = biological target: Gal(a1-3)Gal(b1-3)[Fuc(a1-4)]GlcNAc(b1-2)Man(a1-3)[Gal(a1-3)Gal(b1-3)[Fuc(a1-4)]GlcNAc(b1-2)Man(a1-6)]Man(b1-4)GlcNAc(b1-4)GlcNAc
# How it was run: as §1
# Gal(a1-3)GalNAc = biological target: Gal(a1-3)GalNAc
# How it was run: as §1
# Gal(a1-4)Gal(b1-4)GlcNAc = biological target: Gal(a1-4)Gal(b1-4)GlcNAc
# How it was run: as §1
# [10] = biological target: Gal(a1-4)Gal(b1-4)GlcNAc(b1-2)Man(a1-3)[Gal(a1-4)Gal(b1-4)GlcNAc(b1-2)Man(a1-6)]Man(b1-4)GlcNAc(b1-4)GlcNAc
# How it was run: as §1
# [11] = biological target: Gal(a1-4)Gal(b1-4)GlcNAc(b1-3)Gal(b1-4)Glc
# How it was run: as §1
# Gal(b1-2)Gal = biological target: Gal(b1-2)Gal
# How it was run: as §1
# [12] = biological target: Gal(b1-3)GlcNAc(b1-3)Gal(b1-4)Glc
# How it was run: as §1
# [13] = biological target: Gal(b1-3)[Fuc(a1-4)]GlcNAc(b1-2)Man(a1-3)[Gal(b1-3)[Fuc(a1-4)]GlcNAc(b1-2)Man(a1-6)]Man(b1-4)GlcNAc(b1-4)[Fuc(a1-6)]GlcNAc
# How it was run: as §1
# Gal(b1-4)Glc = biological target: Gal(b1-4)Glc
# How it was run: as §1
# [14] = biological target: Gal(b1-4)GlcNAc(b1-2)[Gal(b1-4)GlcNAc(b1-4)]Man(a1-3)[Gal(b1-4)GlcNAc(b1-2)Man(a1-6)]Man(b1-4)GlcNAc(b1-4)GlcNAc
# How it was run: as §1
# [15] = biological target: Gal(b1-4)GlcNAc(b1-3)Gal(b1-4)Glc
# How it was run: as §1
# [16] = biological target: Gal(b1-4)GlcNAc(b1-3)Gal(b1-4)GlcNAc(b1-3)Gal(b1-4)GlcNAc(b1-2)Man(a1-3)[Gal(b1-4)GlcNAc(b1-3)Gal(b1-4)GlcNAc(b1-3)Gal(b1-4)GlcNAc(b1-2)Man(a1-6)]Man(b1-4)GlcNAc(b1-4)[Fuc(a1-6)]GlcNAc
# How it was run: as §1
# [17] = biological target: Gal(b1-4)GlcNAc(b1-3)GalNAc
# How it was run: as §1
# [18] = biological target: Gal(b1-4)GlcNAc(b1-6)Gal(b1-4)GlcNAc
# How it was run: as §1
# Gal(b1-6)Gal = biological target: Gal(b1-6)Gal
# How it was run: as §1
# Gal4S(b1-4)GlcNAc = biological target: Gal4S(b1-4)GlcNAc
# How it was run: as §1
# GalNAc(b1-3)GalNAc = biological target: GalNAc(b1-3)GalNAc
# How it was run: as §1
# GlcA(b1-3)GlcNAc = biological target: GlcA(b1-3)GlcNAc
# How it was run: as §1
# [19] = biological target: GlcNAc(a1-4)Gal(b1-4)GlcNAc(b1-3)Gal(b1-4)[Fuc(a1-3)]GlcNAc(b1-3)Gal(b1-4)[Fuc(a1-3)]GlcNAc
# How it was run: as §1
# [20] = biological target: GlcNAc(b1-3)Gal(b1-4)GlcNAc(b1-3)Gal(b1-4)GlcNAc(b1-2)Man(a1-3)[GlcNAc(b1-3)Gal(b1-4)GlcNAc(b1-3)Gal(b1-4)GlcNAc(b1-2)Man(a1-6)]Man(b1-4)GlcNAc(b1-4)GlcNAc
# How it was run: as §1
# [21] = biological target: GlcNAc(b1-3)Gal(b1-4)GlcNAc(b1-3)Gal(b1-4)GlcNAc(b1-3)Gal(b1-4)GlcNAc(b1-3)Gal(b1-4)GlcNAc(b1-2)[GlcNAc(b1-3)Gal(b1-4)GlcNAc(b1-3)Gal(b1-4)GlcNAc(b1-3)Gal(b1-4)GlcNAc(b1-3)Gal(b1-4)GlcNAc(b1-6)]Man(a1-6)[GlcNAc(b1-3)Gal(b1-4)GlcNAc(b1-3)Gal(b1-4)GlcNAc(b1-3)Gal(b1-4)GlcNAc(b1-3)Gal(b1-4)GlcNAc(b1-2)Man(a1-3)]Man(b1-4)GlcNAc(b1-4)[Fuc(a1-6)]GlcNAc
# How it was run: as §1
# [22] = biological target: GlcNAc(b1-3)[GlcNAc(b1-6)]Gal(b1-4)GlcNAc
# How it was run: as §1
binder,measurement,setting,value
B1,glycan array binding signal (z-score),[1],-0.136
same,glycan array binding signal (z-score),[2],1.54
same,glycan array binding signal (z-score),[3],-0.136
same,glycan array binding signal (z-score),[4],0.196
same,glycan array binding signal (z-score),[5],0.104
same,glycan array binding signal (z-score),[6],-0.078
same,glycan array binding signal (z-score),[7],-0.072
same,glycan array binding signal (z-score),[8],-0.023
same,glycan array binding signal (z-score),[9],0.699
same,glycan array binding signal (z-score),Gal(a1-3)GalNAc,-0.118
same,glycan array binding signal (z-score),Gal(a1-4)Gal(b1-4)GlcNAc,1.8
same,glycan array binding signal (z-score),[10],22.9
same,glycan array binding signal (z-score),[11],2.92
same,glycan array binding signal (z-score),Gal(b1-2)Gal,-0.01
same,glycan array binding signal (z-score),[12],1.3
same,glycan array binding signal (z-score),[13],0.915
same,glycan array binding signal (z-score),Gal(b1-4)Glc,-0.096
same,glycan array binding signal (z-score),[14],-0.169
same,glycan array binding signal (z-score),[15],1.67
same,glycan array binding signal (z-score),[16],0.05
same,glycan array binding signal (z-score),[17],-0.12
same,glycan array binding signal (z-score),[18],-0.156
same,glycan array binding signal (z-score),Gal(b1-6)Gal,-0.146
same,glycan array binding signal (z-score),Gal4S(b1-4)GlcNAc,-0.113
same,glycan array binding signal (z-score),GalNAc(b1-3)GalNAc,-0.19
same,glycan array binding signal (z-score),GlcA(b1-3)GlcNAc,1
same,glycan array binding signal (z-score),[19],-0.101
same,glycan array binding signal (z-score),[20],0.024
same,glycan array binding signal (z-score),[21],0.006
same,glycan array binding signal (z-score),[22],-0.228

# From the supplement of paper PMC8728848
